From PubChem BioAssay AID2599 (Sanford-Burnham Center for Chemical Genomics, 2010)
Screen size: about 330,000 compounds; about 5,800 (1.8%) were called active.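 The calls were made as follows: active = inhibition above about 50% at the single tested dose (limit read from the data); inactive = the rest.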 The sample as a whole holds a higher share of actives than the screen did.

Target: Sentrin-specific protease 6 (Homo sapiens) (UniProt Q9GZR1)
Test: inhibition of human SENP6 catalytic domain – biochemical, luminescence, uHTS, primary screen (AID 2599);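 also: plate controls were DMSO wells with enzyme for no effect and DMSO wells lacking enzyme for full effect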
Conditions: Recombinant SENP6 catalytic domain, aminoluciferin luminescence; at 10 µM; hits give high values

Sequence of Sentrin-specific protease 6 (Homo sapiens) (Q9GZR1 628-1112 limits assumed): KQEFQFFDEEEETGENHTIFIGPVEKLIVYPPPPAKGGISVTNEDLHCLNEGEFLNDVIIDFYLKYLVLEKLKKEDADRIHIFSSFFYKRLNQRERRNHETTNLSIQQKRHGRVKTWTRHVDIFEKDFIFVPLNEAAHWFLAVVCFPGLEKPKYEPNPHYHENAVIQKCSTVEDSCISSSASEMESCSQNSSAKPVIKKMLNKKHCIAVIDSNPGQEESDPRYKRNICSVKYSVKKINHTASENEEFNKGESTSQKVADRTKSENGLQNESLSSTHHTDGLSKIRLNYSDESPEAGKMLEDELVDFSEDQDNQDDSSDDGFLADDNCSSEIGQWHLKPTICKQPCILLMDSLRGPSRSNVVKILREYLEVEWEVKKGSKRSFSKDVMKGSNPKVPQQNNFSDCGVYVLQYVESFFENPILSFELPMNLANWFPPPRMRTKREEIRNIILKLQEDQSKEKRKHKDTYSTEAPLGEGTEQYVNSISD

inhibition, inactive:
Fc1c(F)c(C(F)(F)F)c(F)c(F)c1N1CCN(c2ccc3nnc(C(F)(F)F)n3n2)CC1 3.56%, CC(C)N1C(=O)N(c2ccccc2)C(C)(O)CC1(C)C (stereo not drawn) -17.1%, Cc1nc2ccccc2c(-c2ccccc2)c1C(=O)c1ccccc1 -18.6%, CC(=O)O[C@H]1c2ccccc2-c2ccccc2[C@@H]1OC(C)=O 8.21%, Nn1c(Cc2cccc3ccccc23)nnc1SCC(=O)N1CC(=O)Nc2ccccc21 -14.3%, CCOC(=O)C1(Cc2cccc(OC)c2)CCCN(S(=O)(=O)c2cccnc2)C1 (stereo not drawn) -9.47%, CC(NC(=O)COC(=O)c1ccc2c(c1)OCO2)c1ccccc1 (stereo not drawn) -2.95%, Cc1ccc(NC(=O)[C@H](Cc2ccccc2)NC(=O)C2CCNCC2)cc1 -5.94%, N/C(=N\OC(=O)CC1CCCCC1)c1ccccc1 40.3%, N#CC1=C(N)C(C#N)(C#N)[C@H](c2ccsc2)[C@H]2COCC=C12 -0.527%, FC(F)(F)c1ccc(-n2cn[nH]c2=S)cc1 -14.6%, O=C(Nc1ccccc1C(F)(F)F)c1cc(-c2ccc(O)cc2)on1 1.85%, COc1ccc(Cl)cc1NS(=O)(=O)c1cccc(C(=O)NC2CCC(O)CC2)c1 (stereo not drawn) 3.9%, CCOC(=O)C(NC(C)=O)C(=O)Nc1ccc(OC)cc1 (stereo not drawn) 4.26%, CC(C)Sc1ncnc2c1cnn2-c1ccccc1 38.9%, COc1ccc2oc(-c3cccc(NC(=O)CSc4ccc(Cl)cc4)c3)nc2c1 -0.568%, CC1CCC(CN2CCN=C2N(C)C)CC1 (stereo not drawn) -19.7%, O=C(Nc1nccs1)C1CCN(S(=O)(=O)c2ccc(Cl)c(C(F)(F)F)c2)CC1 -4.6%, COc1ccc(-c2n[nH]c3c2CN(C(=O)c2ccc(F)cc2)CC3)cc1 -10.3%

inhibition, active:
O=C(Nc1sc2c(c1C(=O)O)CCC2)c1ccccc1F 94%, O=c1[nH]c(CCl)nc2cc(-c3ccc(Cl)cc3)sc12 94.6%, Cc1cc(C(=O)N/N=C\C(Br)=C\c2ccccc2)c(C)o1 54.2%, COc1ccc2nc(Nc3nc4cc5c(cc4s3)OCCO5)sc2c1 70.8%
